Source: ChEMBL document CHEMBL1157539, “Thousands of chemical starting points for antimalarial lead identification” (Nature, 2010)

system: Plasmodium falciparum; assay: GSK_TCMDC: Inhibition of Plasmodium falciparum Dd2 in whole red blood cells, using parasite LDH activity as an index of growth. Test compounds present at 2uM; type: functional

Compound	Inhibition
CCCc1nc2c(N3CC(NC(=O)/C=C/c4ccccc4)C3)cccc2n1C1CC1	68%
N=C(N)Nc1nc(-c2ccc(NCc3ccc(CNc4cccc(-c5csc(NC(=N)N)n5)c4)cc3)cc2)cs1	99%
Cc1cc(NC(=O)Nc2ccc(C(C)C)cc2)c2ccccc2n1.Cl	16%
Cc1cccc2nc(-c3cccc(-c4ccc(NC(=O)C(C)(C)c5ccccn5)cc4)c3)[nH]c12	4%
COC(=O)c1cccc(CNCc2ccc(-c3ccc(-c4nc5cc(C(F)(F)F)ccc5[nH]4)s3)cc2)c1.O=C(O)C(F)(F)F	96%
CN1CCN(CCCN(Cc2csc(-c3ccc(CNCc4ccccc4)cc3)n2)C(=O)Nc2cc(Cl)cc(Cl)c2)CC1.O=C(O)C(F)(F)F	45%
COc1ccc(-c2ccc(NC(=O)c3ccc(C#N)cc3)cc2)cc1CN1CCC(O)CC1.O=C(O)C(F)(F)F	28%
Nc1nccc2ccc(-c3ccc(NC(=O)Nc4cc(C(F)(F)F)ccc4F)cc3)cc12.O=C(O)C(F)(F)F	100%
N#Cc1cccc(C(=O)Nc2cccc(-c3cccc(CN4CCNCC4)c3)c2)c1.O=C(O)C(F)(F)F	10%
CC(C)NC(=O)c1cccc(-c2cccc(OCCN3CCSCC3c3ccccc3)c2)c1 (stereo not given)	45%
COc1ccc(Br)cc1/C=C/C(=O)Nc1cccc(C2CCN(C)CC2)c1.O=CO	37%
CN(C)CCOc1ccc2c(=O)cc(CCc3cccc(F)c3F)n(CC(=O)N(C)Cc3ccc(-c4ccc(C(F)(F)F)cc4)cc3)c2c1.O=C(O)C(O)C(O)C(=O)O	60%
O=C(Nc1cccc(C(F)(F)F)c1)c1cccc(S(=O)(=O)NC2CCCN(CC3CCCCC3)C2)c1.O=C(O)C(F)(F)F (stereo not given)	15%
COc1cc(Cc2cnc(N)nc2N)cc(OC)c1OCCNC(=O)[C@@H](N)CCC(=O)O.Cl	0%
COc1cc2ncnc(Nc3ccc4nc(Cc5ccccc5)[nH]c4c3)c2cc1OC.Cl	28%
O=C(NCCc1cccc(Cl)c1Cl)c1ccc(N2CCN(c3ccncc3)CC2)nc1.O=C(O)C(F)(F)F	79%
COc1ccc2nccc([C@@H](O)CN3C4CCC3CC(NCc3ccc5c(n3)NC(=O)CS5)C4)c2n1.Cl (stereo not given in full)	11%
Cc1ccc(NC(=O)c2cccc(CN3CCCN(Cc4cccc(O)c4)CC3)c2)cc1C.O=C(O)C(F)(F)F	31%
O=C(/C=C/c1ccc(Cl)c(Cl)c1)NCCCCCN1CCC(C(=O)Nc2ccc(F)c(Cl)c2)CC1	0%
O=C(Nc1ccc2c(c1)CCN2C1CCN(Cc2ccc(C(F)(F)F)cc2F)C1)c1ccco1 (stereo not given)	94%
Cc1cc(NC(=O)c2ccco2)ccc1OC1CCN(Cc2ccc(C#N)cc2)CC1.O=C(O)C(F)(F)F	89%
Cc1cc(NC(=O)c2ccc(S(=O)(=O)N(Cc3ccccc3)C(C)C)cc2)no1	67%
COc1ccc2nc3cc(Cl)ccc3c(NCCCCN3CCNCC3)c2c1.Cl	75%
Cc1noc(C)c1-c1ccc2c(Nc3ccc(C#N)cc3)c(C(N)=O)cnc2c1	73%
O=C(NC1CC1)c1cnc(N2CCN(Cc3c(F)cccc3Cl)CC2)c(Cl)c1.O=C(O)C(F)(F)F	93%
O=C(O)C(F)(F)F.O=C1OC2(CCN(Cc3cccc(-c4ncc[nH]4)c3)CC2)CN1CCNCc1ccccc1	0%

system: HepG2; assay: GSK_TCMDC: Percent inhibition of human HepG2 cell line. Test compounds present at 10uM.; type: functional

Compound	Inhibition
CC(=O)Nc1ccc2[nH]cc(C3CCN(CCC4CCN(C(=O)/C=C/c5ccc(Cl)c(Cl)c5)CC4)CC3)c2n1	16%
CC(C)(C)NS(=O)(=O)c1cc(C(=O)N2CCC(CCN3CCC(O)(c4cccc(C(F)(F)F)c4)CC3)(c3cccc(F)c3)CC2)c(Cl)cc1F	15%
COc1ccc(-n2ccnc2SCC(=O)Nc2cccc(C(F)(F)F)c2)c(OC)c1	0%
Br.Cn1c(=N)n(CC(=O)OCc2ccc(OCc3ccccc3)cc2)c2ccccc21	5%
Br.CC1(C)NC(N)=NC(=N)N1OCCCc1c(Cl)cccc1Cl	71%
Cc1cccn2c(=O)c3cc(C(=O)NC(C)c4ccccc4)c(=N)n(CCN4CCOCC4)c3nc12 (stereo not given)	6%
O=C(CCCc1ccccc1)Nc1cccc(N2CCC(N3CCN(c4ccccc4O)CC3)CC2)c1	31%
CN(C)CC(O)COc1ccc(Nc2ncc([N+](=O)[O-])c(Nc3ccccc3O)n2)cc1.O=C(O)C(F)(F)F (stereo not given)	47%
O=C(/C=C/c1ccc(Cl)cc1)NCCCCCN1CCN(C(=O)C=Cc2ccc(Cl)c(Cl)c2)CC1.O=C(O)C(F)(F)F	30%
COc1ccc2c(=NN=Cc3ccc(OC)c4ccccc34)cc(C)[nH]c2c1	3%
O=C(Nc1ccc2ccccc2c1)N(CCCn1ccnc1)Cc1csc(-c2ccc(CNCc3ccccc3)cc2)n1.O=C(O)C(F)(F)F	10%
C(=N\Nc1nccc2sc(-c3cccnc3)cc12)/c1ccncc1	65%
N#Cc1ccc(S(=O)(=O)N2C(c3cccc([N+](=O)[O-])c3)C(C(=O)c3ccccc3)N(C3CCCCC3)C2c2cccc([N+](=O)[O-])c2)cc1 (stereo not given)	16%
CCCc1nc2c(N3CC(NC(=O)/C=C/c4ccccc4)C3)cccc2n1C1CC1	1%
N=C(N)Nc1nc(-c2ccc(NCc3ccc(CNc4cccc(-c5csc(NC(=N)N)n5)c4)cc3)cc2)cs1	11%
Cc1cc(NC(=O)Nc2ccc(C(C)C)cc2)c2ccccc2n1.Cl	7%
Cc1cccc2nc(-c3cccc(-c4ccc(NC(=O)C(C)(C)c5ccccn5)cc4)c3)[nH]c12	0%
COC(=O)c1cccc(CNCc2ccc(-c3ccc(-c4nc5cc(C(F)(F)F)ccc5[nH]4)s3)cc2)c1.O=C(O)C(F)(F)F	34%
CN1CCN(CCCN(Cc2csc(-c3ccc(CNCc4ccccc4)cc3)n2)C(=O)Nc2cc(Cl)cc(Cl)c2)CC1.O=C(O)C(F)(F)F	34%
COc1ccc(-c2ccc(NC(=O)c3ccc(C#N)cc3)cc2)cc1CN1CCC(O)CC1.O=C(O)C(F)(F)F	24%

Compound	Inhibition
Nc1nccc2ccc(-c3ccc(NC(=O)Nc4cc(C(F)(F)F)ccc4F)cc3)cc12.O=C(O)C(F)(F)F	99%
N#Cc1cccc(C(=O)Nc2cccc(-c3cccc(CN4CCNCC4)c3)c2)c1.O=C(O)C(F)(F)F	37%
CC(C)NC(=O)c1cccc(-c2cccc(OCCN3CCSCC3c3ccccc3)c2)c1 (stereo not given)	24%
COc1ccc(Br)cc1/C=C/C(=O)Nc1cccc(C2CCN(C)CC2)c1.O=CO	44%
CN(C)CCOc1ccc2c(=O)cc(CCc3cccc(F)c3F)n(CC(=O)N(C)Cc3ccc(-c4ccc(C(F)(F)F)cc4)cc3)c2c1.O=C(O)C(O)C(O)C(=O)O	33%
O=C(Nc1cccc(C(F)(F)F)c1)c1cccc(S(=O)(=O)NC2CCCN(CC3CCCCC3)C2)c1.O=C(O)C(F)(F)F (stereo not given)	18%
COc1cc(Cc2cnc(N)nc2N)cc(OC)c1OCCNC(=O)[C@@H](N)CCC(=O)O.Cl	0%
COc1cc2ncnc(Nc3ccc4nc(Cc5ccccc5)[nH]c4c3)c2cc1OC.Cl	0%
O=C(NCCc1cccc(Cl)c1Cl)c1ccc(N2CCN(c3ccncc3)CC2)nc1.O=C(O)C(F)(F)F	38%
COc1ccc2nccc([C@@H](O)CN3C4CCC3CC(NCc3ccc5c(n3)NC(=O)CS5)C4)c2n1.Cl (stereo not given in full)	0%
Cc1ccc(NC(=O)c2cccc(CN3CCCN(Cc4cccc(O)c4)CC3)c2)cc1C.O=C(O)C(F)(F)F	19%
O=C(/C=C/c1ccc(Cl)c(Cl)c1)NCCCCCN1CCC(C(=O)Nc2ccc(F)c(Cl)c2)CC1	25%
O=C(Nc1ccc2c(c1)CCN2C1CCN(Cc2ccc(C(F)(F)F)cc2F)C1)c1ccco1 (stereo not given)	9%
Cc1cc(NC(=O)c2ccco2)ccc1OC1CCN(Cc2ccc(C#N)cc2)CC1.O=C(O)C(F)(F)F	2%
Cc1cc(NC(=O)c2ccc(S(=O)(=O)N(Cc3ccccc3)C(C)C)cc2)no1	0%
COc1ccc2nc3cc(Cl)ccc3c(NCCCCN3CCNCC3)c2c1.Cl	29%
Cc1noc(C)c1-c1ccc2c(Nc3ccc(C#N)cc3)c(C(N)=O)cnc2c1	6%
O=C(NC1CC1)c1cnc(N2CCN(Cc3c(F)cccc3Cl)CC2)c(Cl)c1.O=C(O)C(F)(F)F	0%
O=C(O)C(F)(F)F.O=C1OC2(CCN(Cc3cccc(-c4ncc[nH]4)c3)CC2)CN1CCNCc1ccccc1	0%
